# Screening results from PubChem.
# Shown are actives, neighbours in structure and some others; about 3.5% of the full set was active somewhere.
# TEAD-YAP block: TEAD-YAP interaction inhibition; inhibition, % at 9.12 µM; HEK-TIYL cells, TEAD-Gal4/YAP UAS-luciferase luminescence; hit rate 1.4% among 640,000; AID 1259422; in the data active = inhibition above about 32%;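 also: 0% = median of test compound wells and 100% = reference inhibitor wells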
# MITF primary: blocks human microphthalmia-associated transcription factor; AlphaScreen MITF homodimerization, bead proximity signal; inhibition, % at 2.6 µM; O75030; hit rate 0.91% among 650,000; AID 1259374; in the data active = inhibition above about 50%;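 also: 0% = vehicle wells with protein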
# Target sequence (O75030 whole entry, looked up): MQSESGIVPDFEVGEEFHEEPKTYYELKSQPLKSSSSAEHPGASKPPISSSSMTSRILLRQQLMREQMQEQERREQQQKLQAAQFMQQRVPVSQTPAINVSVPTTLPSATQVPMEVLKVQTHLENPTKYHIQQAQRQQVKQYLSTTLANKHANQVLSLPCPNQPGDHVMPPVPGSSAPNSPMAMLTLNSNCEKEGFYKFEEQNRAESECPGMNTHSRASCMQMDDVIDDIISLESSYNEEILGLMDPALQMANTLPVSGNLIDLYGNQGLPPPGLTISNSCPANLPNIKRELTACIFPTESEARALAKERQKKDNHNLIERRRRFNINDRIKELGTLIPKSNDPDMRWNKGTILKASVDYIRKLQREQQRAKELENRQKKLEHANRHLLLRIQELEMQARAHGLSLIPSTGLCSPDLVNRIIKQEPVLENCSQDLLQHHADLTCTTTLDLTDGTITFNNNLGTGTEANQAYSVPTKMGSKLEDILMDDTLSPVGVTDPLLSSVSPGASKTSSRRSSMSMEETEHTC
# GPR151 activ: activators of human GPR151 | Q8TDV0 | PathHunter beta-arrestin GPR151 cells, luminescence | activation, % at 11.2 µM | hit rate 1% among 650,000; in the data active = activation above about 4.9%;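 also: 0% = median of compound wells and 100% = cells with positive control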
# FBW7 activator: activators of human E3 ligase FBW7. hit rate 0.13% among 650,000. AlphaScreen FBW7–phospho-cyclin E peptide binding, activator screen. Q969H0. normalized activity (activation), % at 26.1 µM; in the data active = normalized activity above about 1.9%;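 also: purified mutant Fbw7 with reduced substrate affinity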
# The depositor's hits bear a star.
SMILES,TEAD-YAP block,MITF primary,GPR151 activ,FBW7 activator
CC(C)C(OC(=O)c1ccco1)C(=O)NCc1ccccc1 (stereo not drawn),59.1*,-4.6,0.8,-0.3
CCCC(=O)N/N=C/c1ccc(OC)cc1,-21.7,4.6,1.9,0.1
O=C(c1ccccc1[N+](=O)[O-])N1CC2C3C=CC(C3)C2C1 (stereo not drawn),4.6,-1.6,-0.2,-0.1
COc1ccc(S(=O)(=O)N2CCCC(C(=O)Nc3c4c(nn3C)CCC4)C2)cc1 (stereo not drawn),11.8,-1.2,1.5,-0.1
COCC(C)NC(=O)c1cc(-c2cccc(OC)c2)on1 (stereo not drawn),-42.0,-19.4,-1.5,1.9*
Cc1ccc2cc3cc(C(=O)N4CCN(C)CC4)oc3nc2c1,45.2*,-22.0,1.2,0.0
O=C(NNc1ccc(C(F)(F)F)cc1[N+](=O)[O-])C(F)(F)F,8.9,22.7,0.0,2.5*
c1ccc(Nc2nccn3c(-c4ccoc4)cnc23)cc1,66.2*,0.3,-4.8,0.3
COCCNc1cc(-c2ccc(F)cc2)nc(-c2ccccn2)n1,73.7*,13.2,-1.9,-0.6
COc1cccc(NC(=O)N(CC(=O)Nc2sc(C)c(C)c2C(N)=O)C2CCCC2)c1,-13.8,1.1,1.2,-0.5
CCC(=O)Nc1ccc2oc(-c3cccc(Br)c3)nc2c1,56.7*,-18.7,-3.1,-0.2
O=[N+]([O-])c1cc(/C=N/NC(=S)Nc2ccccc2)ccc1O,-6.4,-17.3,-1.8,0.0
COc1cccc(/C=C2/NC(=O)N(c3ccccc3)C2=O)c1O,34.9*,-11.3,-7.4,0.1
CC(C)(C)c1ccc(/C=C(\C#N)C(=O)NCc2ccco2)cc1,0.1,9.0,-0.8,-0.1
CCOc1ccc(/C=C2\N=C(c3cccs3)OC2=O)cc1OCC,8.5,33.0,0.2,0.0
CCOc1ccc2nc(N3CCC(N(C)Cc4nonc4C)CC3)nc(C)c2c1,-4.6,-20.6,1.1,1.0
COc1ccccc1N1CCN(C(=O)c2cccc(Br)c2)CC1,36.1*,19.4,-0.5,0.0
COc1ccc2oc(=Nc3ccc(C(=O)O)cc3)c(C(=O)Nc3cccc(C(F)(F)F)c3)cc2c1,9.5,10.7,-0.9,0.7
c1ccc(-c2ccc3cnc(Nc4ccc(-n5cnc(N6CCOCC6)n5)cc4)nc3c2)cc1,-3.1,16.1,0.4,-0.1
CN(CC(=O)Nc1cccc(F)c1)CC(=O)Nc1ccc2c(c1)OC(F)(F)O2,13.9,-7.0,-1.7,0.6
Cc1nn2c(=O)/c(=C\c3ccccn3)sc2nc1=O,-2.0,70.1*,0.8,-0.1
COC(=O)c1c(NC(=O)c2ccc(S(=O)(=O)N3CCCC(C)C3)cc2)sc2c1CCN(C(C)C)C2 (stereo not drawn),-0.3,-14.6,0.5,-0.1
O=C(N/N=C/c1ccccc1O)c1n[nH]c2c1CCC2,33.1*,18.4,-0.7,-0.9
CCN(CC)c1ccc(-c2nc3cc(NC(=O)c4ccc(OC)c(OC)c4)ccc3o2)cc1,-21.9,21.4,-1.1,2.4*
N#Cc1ccccc1CSc1nc(-c2ccccc2)c(-c2ccccc2)o1,0.4,15.5,0.4,0.0
SMILES,TEAD-YAP block,MITF primary,GPR151 activ,FBW7 activator
CN(CC(=O)Nc1ccc(F)c(F)c1F)C(=O)COc1ccccc1C#N,-2.1,2.2,0.0,-0.2
CC1=NN(c2nc(-c3ccc(C)cc3)cs2)C(=O)C1C(c1ccccc1)C(C#N)C(N)=O (stereo not drawn),75.3*,-16.2,2.8,-0.1
Cc1ccc2[nH]c(=O)c(CN(Cc3ccccc3)Cc3nnnn3CC3CCCO3)cc2c1 (stereo not drawn),-32.6,6.5,0.4,0.0
COc1ccc2c(C)nc(Nc3nc(C)cc(=O)[nH]3)nc2c1,38.9*,0.2,0.2,-0.4
O=C(Nc1ccc(N2CCCCC2)cc1)c1ccc(Cl)c([N+](=O)[O-])c1,42.8*,6.3,-0.6,-0.2
O=C(OC(c1ccccc1)c1nccc2ccccc12)c1ccccc1 (stereo not drawn),71.9*,8.5,-0.3,0.0
Cc1cc(C)cc(N=c2c([N+](=O)[O-])nn(-c3ccc4c(c3)OCCO4)n2O)c1,-2.9,8.6,2.1,-0.3
O=C(COc1ccc(Br)cc1Br)Nc1cccc(O)c1,68.7*,2.3,2.8,0.0
Cc1ccc(OCC(=O)N/N=C/c2cc3c(cc2[N+](=O)[O-])OCO3)cc1C,5.6,18.3,-1.2,-0.1
O=[N+]([O-])c1cc(CN2CCN(c3ccccc3)CC2)c(O)c2ncccc12,47.7*,61.3*,-0.5,-1.0
COc1ccc(C(=O)N2CCN(Cc3cccc(F)c3)CC2)cc1,-11.4,45.7,-0.7,0.1
Cc1ccc2nc(-c3cccc(N)c3)oc2c1,46.5*,19.8,-10.4,0.7
Cc1cc(C)nc(NC(N)=NCc2ccccc2)n1,5.0,6.7,-0.3,-0.2
COc1cc(C(=O)N/N=C/c2ccc(O)cc2O)cc(OC)c1OC,55.2*,52.2*,-0.3,-0.2
CC(C)[C@@H](CO)Nc1ccc2ncc(-c3ccco3)n2n1,52.8*,-8.7,0.0,-0.5
COc1ccc2c(c1)CC(C(=O)Nc1ccc(-c3cn[nH]c3)cc1C(=O)NCC#N)CO2 (stereo not drawn),4.8,-17.4,-2.6,20.4*
CCN(CC)C(=O)c1ccc(OC)cc1,4.0,-2.1,0.1,-0.1
c1cn(-c2ccc(Nc3nc(Nc4ccc5c(c4)OCO5)c4ncn(-c5ccsc5)c4n3)cc2)cn1,52.6*,12.9,-0.6,0.3
O=C1CCCN1CC1CCCN(c2nc3nonc3nc2N2CCSCC2)C1 (stereo not drawn),-3.8,17.9,-1.6,0.1
COc1ccc(OS(=O)(=O)c2cc(C)ccc2OC)cc1,47.6*,-6.3,-1.4,-0.1
CCOc1cc(C(Nc2cc(C)ccn2)c2ccc3cccnc3c2O)ccc1O (stereo not drawn),1.6,68.7*,-0.6,-0.5
c1cncc(CNc2nc(Nc3ccc(-n4ccnc4)cc3)nc3c2ncn3-c2ccsc2)c1,55.3*,6.0,-0.2,0.1
Cn1cc(-c2ccc3cnc(Nc4ccc(-n5cnc(-c6ccc(=O)[nH]c6)n5)cc4)nc3c2)cn1,39.8*,20.3,-2.2,1.0
COc1ccc(N/C=C(\C#N)C(N)=S)cc1OC,37.9*,9.6,0.2,-0.1
CCC(CO)Nc1ccc2ncc(-c3cncc(OC)c3)n2n1 (stereo not drawn),54.1*,6.4,-0.1,0.2
Cc1ccc(-c2noc(-c3ccc(O)cc3)n2)cc1,74.0*,2.5,-9.0,0.5
CC(NC(=O)c1cnccn1)c1nc(-c2ccncc2)n[nH]1 (stereo not drawn),5.8,2.0,-1.3,0.0
c1cc(-n2cnc(N3CCOCC3)n2)ccc1Nc1cc2cc(-c3cn[nH]c3)ccc2cn1,91.8*,9.6,0.8,-0.3
